BoNT-A LC inh2: BoNT A light chain protease inhibition; multiplex microsphere protease substrate cleavage, flow cytometry; inhibition, % at 10 µM; 360,000 compounds, 0.17% hits; note: plate controls were buffer without enzyme for full effect and enzyme alone for no effect
Anthrax LF inh2: inhibitors of Bacillus anthracis lethal factor protease. multiplex microsphere protease cleavage assay, LF. 360,000 compounds, 0.12% hits. inhibition, % at 10 µM; note: plate controls were buffer without enzyme for full effect and enzyme alone for no effect
Target sequence (P15917 whole entry, looked up): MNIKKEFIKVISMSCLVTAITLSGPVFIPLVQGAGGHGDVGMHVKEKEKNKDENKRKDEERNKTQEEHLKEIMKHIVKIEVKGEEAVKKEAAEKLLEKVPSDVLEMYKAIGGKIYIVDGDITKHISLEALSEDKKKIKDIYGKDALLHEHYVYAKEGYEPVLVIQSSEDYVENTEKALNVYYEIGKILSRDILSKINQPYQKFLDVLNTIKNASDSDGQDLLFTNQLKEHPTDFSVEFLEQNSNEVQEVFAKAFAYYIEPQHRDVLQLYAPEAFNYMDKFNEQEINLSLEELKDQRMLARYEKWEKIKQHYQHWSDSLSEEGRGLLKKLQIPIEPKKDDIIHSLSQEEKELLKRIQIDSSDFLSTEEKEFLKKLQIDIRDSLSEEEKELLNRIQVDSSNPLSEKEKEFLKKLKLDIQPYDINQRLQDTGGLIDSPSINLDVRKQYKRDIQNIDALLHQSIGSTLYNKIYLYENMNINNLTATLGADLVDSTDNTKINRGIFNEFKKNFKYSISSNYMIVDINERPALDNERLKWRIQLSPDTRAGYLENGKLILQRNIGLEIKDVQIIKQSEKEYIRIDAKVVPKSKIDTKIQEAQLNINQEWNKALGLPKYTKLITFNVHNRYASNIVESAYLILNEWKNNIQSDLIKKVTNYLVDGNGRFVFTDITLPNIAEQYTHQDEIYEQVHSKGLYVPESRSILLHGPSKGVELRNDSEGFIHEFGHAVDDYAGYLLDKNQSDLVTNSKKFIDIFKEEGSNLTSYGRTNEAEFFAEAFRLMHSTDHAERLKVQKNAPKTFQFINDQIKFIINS
BoNT-F LC inh: BoNT F light chain protease inhibition; Multiplex microsphere protease cleavage assay, flow cytometry; inhibition, % at 10 µM; 360,000 compounds, 0.22% hits; in the data active = inhibition above about 35%, passing the limit was not always enough; inconclusive = no clear call, values can overlap the other calls; note: plate controls were buffer without enzyme for full effect and enzyme alone for no effect
CCHFV vOTU inh: blocks the CCHF virus ovarian tumor domain protease. 370,000 compounds, 0.55% hits. AID 651958. CCHFV vOTU protease, Pep-AMC fluorescence. inhibition, % at 11.5 µM; in the data active = inhibition above about 30%; note: 0% = vehicle wells with enzyme and 100% = no enzyme wells
3CLpro inhibitor: SARS-CoV 3CLpro protease inhibition; P0C6X7; recombinant SARS-CoV 3CLpro, quenched FRET peptide cleavage; AID 1706; 290,000 compounds, 0.14% hits; inhibition, % at 6 µM; in the data active = inhibition above about 12%
Bead autofluor: counter-screen for toxin protease inhibitors: compound fluorescence | compound autofluorescence counterscreen, microsphere flow cytometry; hits give high values | fluorescence intensity (no concentration beside the values) | 360,000 compounds, 3.1% hits | AID 624483; in the data active = fluorescence intensity above about 16000; inconclusive = no clear call, values can overlap the other calls
* = called active by the depositor; u = inconclusive; x = no result shown. Sampled rows, rich in hits. Any-hit rate of the full collection: about 3.9%. Cut-off read from the data, not from the text of the source, unless noted: active = inhibition above about 30%; inconclusive = no clear call, values can overlap the other calls; inactive = below that.

SMILES	BoNT-A LC inh2	Anthrax LF inh2	BoNT-F LC inh	CCHFV vOTU inh	3CLpro inhibitor	Bead autofluor
O=C(CNC(=O)c1ccc(Br)o1)NNC(=O)c1ccccc1F	-1	4	4	-5	-1	4425
O=C(c1ccc(Br)s1)N1CCN(c2ncccn2)CC1	2	2	0	3	-5	23389*
CC(c1ccc(Cl)cc1)N(CCN(C)C)c1ccccn1 (stereo not given)	x	x	x	-2	x	x
CCC1CCCCN1C(=O)Nc1cc(Cl)ccc1OC (stereo not given)	0	0	-6	-10	0	1981
CC(=O)Nc1ccc(S(=O)(=O)Nc2nc3ccccc3nc2Nc2ccc(N)cc2)cc1	0	0	1	25	-2	u
CCOc1ccc2oc(-c3ccccc3)c(C(=O)N3CCN(C)CC3)c2c1	3	4	5	-13	3	22066*
CCc1ccc(N2C(=O)Cc3c2nc(N)c(C#N)c3N)cc1	u	0	5	5	3	21928*
Cc1ccsc1C(=O)OCC(=O)Nc1cccc(S(=O)(=O)N2CCOCC2)c1	0	0	-2	14	0	2052
CCN(CC)CCCN1C(=O)C(O)=C(C(=O)c2cc3cccc(OC)c3o2)C1c1ccncc1 (stereo not given)	u	-16	5	-2	0	21784*
O=C(c1ccccc1C(F)(F)F)N1CCN(S(=O)(=O)c2ccccc2)CC1	1	2	1	-2	-1	19835*
Cc1cc(C(=O)O[C@@H]2CCC[C@]3(C(=O)N(Cc4ccccc4)c4ccccc43)[C@H]2NC(=O)CCc2ccccc2)no1	x	x	x	0	x	x
O=C(CCSCCc1ccccn1)Nc1ccc(Br)cn1	1	0	0	-9	5	23488*
O=C(c1cc(-c2cccs2)nc2ccccc12)N1CCN(S(=O)(=O)c2ccccc2)CC1	0	-3	3	-46	7	16484*
O=C(Cc1cccs1)N1CCC2(CC1)OCCO2	-2	0	-1	3	3	20223*
CC1(C(=O)NS(=O)(=O)c2ccccc2Cl)CCN1C(=O)Cc1cccc2ccccc12 (stereo not given)	0	8	2	18	x	3565
O=C(Cc1ccccn1)Nc1ccccc1	1	2	2	-3	-2	22456*
CC(=O)Oc1ccc(Cn2c(C)c(C(=O)NCc3ccc4c(c3)OCCO4)sc2=O)cc1	0	2	4	2	x	4818
O=C(CSCCO)Nc1cccc2ccccc12	u	-3	-4	5	1	22778*
C/C(CCc1ccc2c(c1)OCO2)=N\NC(=O)c1ccccc1	-1	0	-3	9	1	2635
O=C(NCc1ccccc1CN1CCCC1)c1cc2ccccc2o1	1	-18	-8	4	x	3744
COc1cccc(Cn2cc(COC(=O)NCCc3c[nH]c4ccccc34)nn2)c1	x	x	x	1	x	x
CCn1c(CCNC(=O)c2cccs2)nnc1SCC(=O)NC1CCCCC1	u	-7	4	-2	-5	21522*
O=C(CSc1nc(-c2ccccc2)c(-c2ccccc2)o1)Nc1nncs1	-1	-2	1	0	-3	3214
CC(=O)CC[C@H]1CC[C@]2(CCCN(S(=O)(=O)c3ccccc3)C2)O1	x	x	x	1	x	x
O=C1C(=Cc2ccc(Br)o2)C(=O)c2ccccc21	3	6	34*	x	0	7134
SMILES	BoNT-A LC inh2	Anthrax LF inh2	BoNT-F LC inh	CCHFV vOTU inh	3CLpro inhibitor	Bead autofluor
COc1cccc(CNC(=O)C2CCN(S(=O)(=O)N3CCCCC3)CC2)c1	-5	-2	-2	-10	0	21716*
COc1ccc(CCCc2nnc(SCC(=O)Nc3cc(C)c(C)cc3Br)o2)cc1	-1	-1	-4	-4	3	21054*
CN(CC(=O)Nc1ccccc1C(F)(F)F)C(=O)c1cc2c(s1)CCCCC2	5	1	7	10	x	4627
COc1ccccc1NC(=O)c1csc(-n2nc(C)cc2C(F)(F)F)n1	u	-2	1	5	-3	21807*
CNc1nc(N)c(C(=O)Nc2cc(C)on2)s1	-1	-1	4	5	4	5059
O=C(CSc1nnc2scc(-c3ccc(Cl)cc3)n12)NCc1ccc2c(c1)OCO2	-2	-1	1	x	2	24173*
